Among all 52,000 compounds or so, about 4,300 (8.3%) were called active. Cut-off read from the data, not from the text of the source: active = survival mostly below about 52% (no sharp cut-off); inactive = mostly above about 56%. Shown is part of a subset that was picked to be rich in actives.

This is an account of results in PubChem BioAssay AID463173 (ICCB-Longwood Screening Facility, Harvard Medical School, 2010).

For the test, the system named is DeltatarO mutant. Description: S. aureus survival, RN4220 and DeltatarO strains – OD600, teichoic acid synthesis inhibitors, primary screen (AID 463173). The conditions noted are these: S. aureus RN4220 wild type/DeltatarO growth, OD600, 18 h, stronger effect = lower value, screened at 18.75 µg/mL (by protocol).
For the molecule `COc1ccc(OC)c(NC(=O)c2c(NCc3cccs3)sc3c2CCCCC3)c1`, the survival is 67% (inactive).
Turning to `CCOc1ccc(NC(=O)c2c(NC(=O)Cc3ccccc3)sc3c2CCCC3)cc1`, the survival is 45% (active).
Turning to `CCCCNC(=O)[C@@H](c1ccccc1)N1Cc2ccccc2C1=O`, the survival is 54% (inactive).
As to `Cc1ccc(NC(=O)CSc2ncc(-c3ccccc3)[nH]2)cc1`, the survival was 51% (inactive).
With `CCc1cnc2c(c1SC(C(C)=O)C(=O)N(C)C)c(=O)n(C)c(=O)n2C` (stereo unspecified), the survival was 95% (inactive).
Take `COc1ccc(CCNC(=O)CSc2nc3nc(C)c(Cc4ccc(C)cc4)c(C)n3n2)cc1OC`: the survival was 55% (inactive).
Consider `Cc1nn(C)c(C)c1CCNC(=O)Nc1ccccc1C(F)(F)F`, for which the survival was 6% (active).
With `COc1cc(-c2nc(Cn3nnc(C(=O)Nc4cccc(Cl)c4)c3C)c(C)o2)cc(OC)c1OC`, the survival is 80% (inactive).
For `CCCSc1ncc(Cl)c(C(=O)N2CCN(c3ccc(OC)cc3)CC2)n1`, the survival is 49% (inactive).
The value for `CCn1c(SCC(=O)c2ccccc2)nnc1-c1cccc(Cl)c1` was 39% (active); that for `CCOc1ccc2nc(N3CCCC(C(=O)NCCc4ccc(SC)cc4)C3)sc2c1` (stereo unspecified) was 91% (inactive).
Regarding `COC(=O)C1CCN(S(=O)(=O)c2cc3c4c(c2)C(C)C(=O)N4CCC3)CC1` (stereo unspecified), the survival was 99% (inactive).
As to `CCOC(=O)C1CCN(C(=O)c2nn(-c3ccc(OC)c(Cl)c3)c(=O)c3c2c2ccccc2n3C)CC1`, the survival was 76% (inactive).
As for `O=C(NCc1cccnc1)c1nn(-c2ccc(F)cc2)nc1CO`, the figure is 111% (inactive).
The value for `Cc1ccc(NC(=O)C(C)n2nnc3sc4c(c3c2=O)CCCC4)cc1Cl` (stereo unspecified) was 82% (inactive).
On to `CCOc1ccc(-n2nc(CO)c(C(=O)NCC(C)O)n2)cc1` (stereo unspecified), for which the survival is 39% (active).
On to `CCC1CCCCN1C1CC(=O)N(c2ccc(NC(C)=O)cc2)C1=O` (stereo unspecified), for which the survival is 96% (inactive).
The value for `CCc1cccc(NS(=O)(=O)c2ccc3c(c2)n(C)c(=O)c(=O)n3C)c1` was 73% (inactive); that for `COc1ccc(NC(=O)c2sc3nc4c(cc3c2N)CCCCCC4)cc1` was 127% (inactive); that for `CCOc1ccc(-n2c(SCC(=O)Nc3ccc(CC)cc3)nc3c(oc4ccccc43)c2=O)cc1` was 71% (inactive).
Take `Cc1ccc(-c2cn3ccc(C)cc3n2)cc1`: the survival was 22% (active).
As to `Cc1ccc(C2=NN(CC(=O)NCCC(C)C)C(=O)CC2)cc1`, the survival was 37% (active).
Consider `Cc1c(Cl)cccc1NC(=O)CC(c1cccs1)N1Cc2ccccc2C1=O` (stereo unspecified), for which the survival is 32% (active).
Take `Cc1ccc(S(=O)(=O)NCC(c2ccc(N(C)C)cc2)N2CCOCC2)cc1` (stereo unspecified): the survival is 57% (inactive).
For the molecule `CC(C)c1ccc(NC(=O)c2ccc3c(c2)CCN3S(=O)(=O)c2ccccc2)cc1`, the survival is 44% (active).
The value for `CCCNC(=O)c1cnc2c(-c3ccc(OCC)c(OCC)c3)c(C)nn2c1-c1ccccc1` was 92% (inactive); that for `Cc1ccc2oc(-c3cc(NC(=O)c4oc5ccccc5c4C)ccc3Cl)nc2c1` was 62% (inactive).
As for `COc1ccc(NC(=O)c2csc3c2CCCCC3)cc1`, the figure is 70% (inactive); as for `COc1ccc(C(=O)Nc2nnc(S(=O)(=O)N3CCC(C)CC3)s2)cc1OC`, 79% (inactive); as for `COC(=O)c1ccc(C2c3c(oc4ccccc4c3=O)C(=O)N2c2nc(C)c(C(=O)OC)s2)cc1` (stereo unspecified), 71% (inactive).
For the molecule `Cc1nc2cc(-c3cccc(F)c3)nn2c(C)c1CCC(=O)Nc1ccccc1C(N)=O`, the survival was 61% (inactive).
Regarding `Cc1cc(C)cc(NC(=O)CSc2nnc(COc3ccccc3Cl)o2)c1`, the survival is 12% (active).
The value for `CC(C)NS(=O)(=O)c1ccc(OCC(=O)N2CCN(c3cccc(Cl)c3)CC2)cc1` was 95% (inactive); that for `O=C(CSc1nc2ncccc2o1)Nc1cccc(C(F)(F)F)c1` was -1% (active); that for `O=C(c1ccccc1)N(Cc1ccco1)Cc1cccs1` was 41% (active).
In the case of `CC(=O)c1nnn(-c2ccc(C)cc2Cl)c1C`, the survival is 65% (inactive).
As to `CC(=O)c1ccc(NC(=O)c2cc(S(=O)(=O)N3CCOCC3)ccc2C)cc1`, the survival is 49% (active).
As for `CCOc1ccc(CNC(=O)c2ccc3c(c2)nc2n3CCOC2)cc1OC`, the figure is 6% (active).
`CCOc1ccc(NC(=O)CCS(=O)(=O)c2cccc3nonc23)cc1`: the survival was 78% (inactive).
For the molecule `COc1ccc(CNC(=O)c2cc3c(s2)-c2c(C)cccc2OC3)cc1`, the survival is 87% (inactive).
Consider `Cc1ccc(OCc2ccc(-c3nc(C#N)c(NCc4ccccc4Cl)o3)o2)cc1`, for which the survival was 100% (inactive).
`CCN(CC)C(=O)c1ccccc1NC(=O)c1ccccc1`: the survival is 92% (inactive).
For `CCOC(=O)c1c(Nc2ccc(O)cc2)nnc(-c2ccccc2)c1-c1ccccc1`, the survival was 95% (inactive).
Turning to `Cc1noc2ncnc(N3CCCC(C(=O)Nc4cccc(C(F)(F)F)c4)C3)c12` (stereo unspecified), the survival was 93% (inactive).
For `CCN(C(=O)c1cc2c(s1)-c1ccccc1OC2)c1cccc(C(F)(F)F)c1`, the survival is -1% (active).
Regarding `CCOCCCNC(=O)C1CCCN(c2ncnc3onc(C)c23)C1` (stereo unspecified), the survival was 68% (inactive).
Consider `COC(=O)c1ccc(NC(=O)CC2C(=O)N(c3ccc(Cl)cc3)C(=O)N2Cc2cccs2)cc1` (stereo unspecified), for which the survival is 102% (inactive).
On to `CCOC(=O)c1cnc2cc(C(F)(F)F)ccc2c1Nc1ccc(F)cc1F`, for which the survival is 2% (active).
In the case of `CC(C)(C)C(=O)CSc1nnc(-c2ccccc2)o1`, the survival is 85% (inactive).
As to `CCc1ccc(S(=O)(=O)c2cn(CC)c3cc(N4CCCCC4)c(F)cc3c2=O)cc1`, the survival was 83% (inactive).
The value for `CCc1sc(Nc2cccc(Cl)c2)nc1-c1cc2cccc(OC)c2oc1=O` was 90% (inactive); that for `O=C(CSc1nc2ccccc2nc1Cc1ccc(Cl)cc1)N1CCc2ccccc21` was 93% (inactive).
As to `COc1ccc(/C=C/C(=O)Nc2ccc(C)cc2)cc1`, the survival is 77% (inactive).
Regarding `CC(CNC(=O)CCCn1c(=O)c2cccn2c2ccccc21)c1ccccc1` (stereo unspecified), the survival is 47% (inactive).
Regarding `COC(=O)c1ccccc1NC(=O)CSc1nc(=O)cc(N)n1-c1ccccc1`, the survival is 38% (active).
The value for `CCCCn1c(SCC(=O)Nc2cccc(OC)c2)nc2c(sc3ccccc32)c1=O` was 88% (inactive); that for `COc1ccc2sc(N(Cc3cccnc3)C(=O)c3cccs3)nc2c1` was 76% (inactive).
As for `CCOC(=O)C(C)Nc1ncnc2onc(C)c12` (stereo unspecified), the survival was 53% (inactive).
As for `Cc1ccccc1NCc1cccn1-c1nnc(N2CCOCC2)s1`, the survival is 112% (inactive).
On to `CCCCn1c(SCC(=O)c2ccccc2)nc2c(sc3ccccc32)c1=O`, for which the survival is 17% (active).
Regarding `CCOC(=O)c1[nH]c(C)c(CCC(=O)NCc2ccc(OC(C)C)cc2)c1C`, the survival is 80% (inactive).
As to `N#Cc1ccc(-c2cccnc2)n(CC(=O)N2CCOCC2)c1=O`, the survival was 106% (inactive).
On to `COc1ccc(S(=O)(=O)c2c(C)c(NS(=O)(=O)c3ccccc3)cc(C)c2O)cc1`, for which the survival is 67% (inactive).
As to `COC(=O)c1sc(-c2ccccc2)cc1NC(=O)Nc1ccc(F)cc1`, the survival was 21% (active).
As to `CCOc1ccc(CNC(=O)c2ccc3c(c2)c(C)c(C)n3Cc2ccc(Cl)cc2)cc1`, the survival was 67% (inactive).
For `c1ccc(Nc2nc(N3CCCCC3)nc(N3CCCCC3)n2)cc1`, the survival is 106% (inactive).
For `Fc1ccc(N2CCN(c3ncnc4onc(-c5ccc(Cl)cc5)c34)CC2)cc1`, the survival was 65% (inactive).
The value for `Cc1ccc2nc(N(Cc3cccnc3)C(=O)c3cccs3)sc2c1` was 71% (inactive); that for `CCOc1ccc(NC(=O)C2CCCN(S(=O)(=O)c3c(C)noc3/C=C/N(C)C)C2)cc1` (stereo unspecified) was 94% (inactive).
On to `CCOc1ccc(-c2nnc(SCC(=O)NCc3ccc(C)cc3)nc2-c2ccc(OCC)cc2)cc1`, for which the survival was 106% (inactive).
As for `COc1cccc(CSc2nc3n(n2)C(c2ccccc2C)C(C(=O)Nc2ccccc2OC)=C(C)N3)c1` (stereo unspecified), the figure is 69% (inactive); as for `O=C(NCCCN1CCN(c2ccccc2)CC1)c1cc2c(s1)-c1ccccc1OC2`, 53% (inactive).
Consider `Cc1ccc(C2Nc3cc(C)c(C)cc3-n3c(-c4ccccc4)c4c(=O)n(C)c(=O)n(C)c4c32)o1` (stereo unspecified), for which the survival is 68% (inactive).
Consider `Clc1cccc(-n2ncc3c(N4CCN(Cc5ccccc5)CC4)ncnc32)c1`, for which the survival was 25% (active).
For `OCCCn1c(-c2ccc(F)cc2)csc1=Nc1ccc(F)cc1`, the survival is 39% (active).
The value for `CCc1ccc(NC(=O)Cc2csc(COc3cccc(C)c3)n2)cc1` was 88% (inactive); that for `Cc1ccc(-c2csc(=Nc3ccccc3)n2Cc2ccc3c(c2)OCO3)cc1` was 73% (inactive).
In the case of `CCN(C(=O)CCS(=O)(=O)c1cccc2nsnc12)c1cccc(C)c1`, the survival was 74% (inactive).
Consider `Cc1ccc(N2CC(NC(=O)c3cccc(Cl)c3)CC2=O)cc1C` (stereo unspecified), for which the survival is 75% (inactive).
Turning to `CC(NC(=O)C(=O)Nc1c2c(nn1-c1ccc(F)cc1)CSC2)c1ccccc1` (stereo unspecified), the survival was -2% (active).
In the case of `CCN(C(=O)Cc1nc(-c2ccc(OC)cc2)no1)c1cccc(Cl)c1`, the survival was 83% (inactive).
With `Cc1cc(C)c(NS(=O)(=O)c2ccc(-c3coc(C)n3)cc2)c(C)c1`, the survival is 94% (inactive).
In the case of `CCOc1ccccc1NC(=O)C1CCN(S(=O)(=O)c2c(C)noc2/C=C/c2ccco2)CC1`, the survival is 72% (inactive).
For the molecule `Cc1cc(Nc2cccc(C(F)(F)F)c2)nc2ccc(NC(=O)Cc3ccc(Cl)cc3)cc12`, the survival is 101% (inactive).
Regarding `Cc1ccc(NC(=O)[C@H](Cc2ccccc2)N2Cc3ccccc3C2=O)cc1F`, the survival is 84% (inactive).
With `CCc1ccc(OCC(=O)N(Cc2ccc(C)cc2)Cc2ccco2)cc1`, the survival is 91% (inactive).
For the molecule `Cn1c(=O)oc2cc(S(=O)(=O)NC(Cc3ccccc3)C(=O)Nc3ccc(F)c(Cl)c3)ccc21` (stereo unspecified), the survival was 83% (inactive).
The value for `Cc1c(C)n(Cc2ccccc2)c2ccc(C(=O)NC(C)c3ccccc3)cc12` (stereo unspecified) was 78% (inactive); that for `CCc1cccc(C)c1NC(=O)c1cc(S(=O)(=O)N2CCC3(CC2)OCCO3)ccc1F` was 116% (inactive); that for `CCCCNc1nc2c(S(=O)(=O)c3ccc(C)cc3)nnn2c2ccsc12` was 114% (inactive).
Turning to `Cc1cc(C)cc(OCC(=O)Nc2cccc(-c3nc4ccccc4[nH]3)c2)c1`, the survival was 31% (active).
Consider `O=C(O)C1CC(=O)N(CCCN2CCOCC2)C1` (stereo unspecified), for which the survival was 96% (inactive).
As for `Cc1cccc(-c2nc(CS(=O)CC(=O)NCc3ccc(Cl)cc3)c(C)o2)c1` (stereo unspecified), the survival was 61% (inactive).
Take `CC1=C(C(=O)OC2CCCCCC2)C(c2cccc(F)c2F)CC(=O)N1` (stereo unspecified): the survival was 128% (inactive).
Consider `O=C(CC1Nc2ccccc2NC1=O)Nc1cccc2ccccc12` (stereo unspecified), for which the survival was 93% (inactive).
As for `Cc1ccc(C)c(CN2C(=O)c3ccccc3S(=O)(=O)c3ccc(C(=O)N4CCN(Cc5ccccc5)CC4)cc32)c1`, the survival was 59% (inactive).
